A selection: hits, their analogues and other compounds. The true share with any hit is near 3.6%.
Rango complex inh: qHTS Assay for Inhibitors of Rango (Ran-regulated importin-beta cargo) - Importin beta complex formation. Importin subunit beta-1 (Homo sapiens), Q14974. Rango CFP/YFP FRET sensor + importin beta, 45 min. Potency, µM (doses to about 92.2 µM). hit rate 0.031% among 340,000. AID 540263, 2011; calls by dose curve; also: nearly all actives have a fitted effect of over 15% in size
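FRET biosensor (snurportin 1 IBB flanked by EYFP and cerulean), 50 nM, with compound 5 min, then 0.125 microM importin beta in PBS, 1 mM DTT, 0.02% Tween-20, 0.1% BSA. CFP/YFP ratio read after 45 min at room temperature; pre-read flags interference.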
GCN5L2 inh: qHTS Assay for Inhibitors of GCN5L2; AID 504327, 2011; hit rate 0.21% among 390,000; Histone acetyltransferase KAT2A (Homo sapiens), Q92830; Potency, µM (titrated, usually from 58.9 µM), actives largely listed as inhibitors; GCN5L2 HAT assay, ThioGlo1 CoA-SH fluorescence
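Compounds, pin-transferred from DMSO stocks, meet 20nM GCN5L2 for 15 min before the reaction begins with H3(1-25) peptide (75uM) and acetyl-CoA (70uM). Thiol-reactive ThioGlo1 reports CoA release over 20 min at room temperature.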
Rango release inh: qHTS Assay for Inhibitors of RanGTP induced Rango (Ran-regulated importin-beta cargo) - Importin beta complex dissociation; Biochemical FRET Rango-importin beta, RanGTP-induced dissociation; Potency, µM (titrated, usually from 46.1 µM); hit rate 0.071% among 340,000; AID 540253, 2011; calls by dose curve; also: nearly all actives have a fitted effect of over 45% in size
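Compounds sat 5 min at room temperature with 0.1 uM Rango biosensor plus 0.25 uM importin beta, then FRET pre-read. RanGTP-RCC1 (0.6 uM Ran, 2mM GTP, 0.2 uM RCC1) added for 45 min, and the CFP/YFP post-read measured blocked complex dissociation.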
PLK1 PBD block: qHTS for Inhibitors of PLK1-PDB (polo-like kinase 1 - polo-box domain): Primary Screen. Plk1 PBD binding of FITC phosphopeptide, fluorescence polarization. hit rate 2.8% among 360,000. Serine/threonine-protein kinase PLK1 (Homo sapiens), P53350. Potency, µM, actives largely listed as inhibitors; also: series mostly up to about 57 µM; nearly all actives have a fitted effect of over 65% in size
VDR inh: Inhibitors of the vitamin D receptor (VDR): qHTS; Vitamin D3 receptor (Homo sapiens), P11473; VDR-SRC2-3 peptide fluorescence polarization, 2 h; Potency, µM, most hits filed as inhibitors; hit rate 0.93% among 400,000
Target sequence (P11473 whole entry, looked up): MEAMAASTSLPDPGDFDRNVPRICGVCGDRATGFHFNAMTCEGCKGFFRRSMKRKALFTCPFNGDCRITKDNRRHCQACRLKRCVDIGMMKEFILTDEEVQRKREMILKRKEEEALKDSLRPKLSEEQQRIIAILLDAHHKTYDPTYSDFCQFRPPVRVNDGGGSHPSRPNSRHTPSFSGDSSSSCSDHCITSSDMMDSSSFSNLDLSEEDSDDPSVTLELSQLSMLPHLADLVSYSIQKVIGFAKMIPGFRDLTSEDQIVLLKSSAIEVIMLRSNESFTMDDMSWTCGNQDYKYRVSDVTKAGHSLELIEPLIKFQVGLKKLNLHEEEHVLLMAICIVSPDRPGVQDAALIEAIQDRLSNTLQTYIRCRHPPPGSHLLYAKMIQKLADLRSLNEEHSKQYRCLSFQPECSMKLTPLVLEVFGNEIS
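Measured by FP: displacement of SRC2-3 coactivator peptide from VDR by library compounds, following a two-hour ambient incubation.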
PI5P4K alpha inh: qHTS for Inhibitors of phosphatidylinositol 5-phosphate 4-kinase (PI5P4K) | PI5P4Kalpha enzyme, ADP-Glo luminescence, 60 min; hits give low values | max response, % | hit rate 1.2% among 330,000 | AID 652105, 2013; active = max response of -50% or lower; inconclusive = between -30% and -50%; inactive = -30% or higher; also: value at the top dose of about 77 µM
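Luminescence from ADP-Glo served as readout of PI5P4Kalpha activity in a qHTS format. Reaction: enzyme, substrate, compound, ATP at 5 microM final, 60 min at RT.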
Each line names hits and unclear results; the compound was inactive in the other large screens; ! = not confirmed by another sample. Unless noted, calls follow the shape of the dose curve; as a rule, active = well fitted curve in the direction sought with a large enough effect; inconclusive = small, poorly fitted or top-dose-only effect, or another doubt; inactive = no such curve, though single readings can be large; an effect the other way counts as inactive or inconclusive.

COc1ccc(OC)c(NC(=O)CCNS(=O)(=O)c2ccc3c(c2)CC(C)N3C(C)=O)c1 (stereo not drawn)	none (no result: Rango complex inh, GCN5L2 inh, Rango release inh, VDR inh)
CCc1ccccc1N1CC23C=CC(O2)C(C(=O)O)C3C1=O (stereo not drawn)	Rango complex inh inconclusive, PLK1 PBD block 27µM, VDR inh 89µM
CC(=O)c1cccc(NC(=O)c2nc3ccccc3n(C)c2=O)c1	none (no result: Rango complex inh, Rango release inh, PLK1 PBD block, PI5P4K alpha inh)
CCCCOc1ccc(C2(C)NC(=O)NC2=O)cc1 (stereo not drawn)	PLK1 PBD block 7.5µM, VDR inh 25µM
Cc1c(Cl)cccc1S(=O)(=O)N1CCC(C(=O)NNC(=O)C2CC2)CC1	PLK1 PBD block 24µM
CCCNC(=O)CC(NS(=O)(=O)c1ccc(Cl)cc1)c1ccco1 (stereo not drawn)	none
CC(=O)N1c2ccc(S(=O)(=O)NCC3CCC(C(=O)NC4CCCCC4C)CC3)cc2CC1C (stereo not drawn)	PLK1 PBD block 26.7µM
O=c1oc2c(O)c(O)cc3c(=O)oc4c(O)c(O)cc1c4c23	Rango complex inh inconclusive, GCN5L2 inh inconclusive, PLK1 PBD block 8.4µM, VDR inh 40µM!, PI5P4K alpha inh -100
Cc1ccccc1N1CC(=O)N(c2ccccc2C)CC1=O	none
CCN(CC)S(=O)(=O)c1cccc(C(=O)N2CC(O)CC2C(=O)OC)c1 (stereo not drawn)	PLK1 PBD block 29.9µM
COc1cc(OC)cc(C(=O)NCC(=O)OCC(=O)N2CCc3ccccc32)c1	PLK1 PBD block 27µM, VDR inh inconclusive, PI5P4K alpha inh inconclusive
O=C(c1ccco1)N1CCN(CCCCN2C(=O)c3ccccc3C2=O)CC1	GCN5L2 inh inconclusive (no result: PI5P4K alpha inh)
Cc1cc2c(cc1S(=O)(=O)N1CCN(c3cccc(C)c3C)CC1)OCC(=O)N2	GCN5L2 inh inconclusive
O=C1N=c2ccc([N+](=O)[O-])cc2=C1c1sc(=O)[nH]c1O	PLK1 PBD block 3.36µM, VDR inh inconclusive, PI5P4K alpha inh -54.1
N=C1/C(=C/c2cccs2)C(=O)N=C2SN=C(SCc3ccccc3)N12	GCN5L2 inh inconclusive, PLK1 PBD block 26.7µM
COc1cc(OC)c(OC)cc1CN1CCc2nc(N3CCN(c4ccccc4F)CC3)ncc2C1	none (no result: Rango complex inh, Rango release inh, PLK1 PBD block, PI5P4K alpha inh)
COCCNc1ncnc2ccc(-c3ccc(N(C)C)cc3)cc12	GCN5L2 inh inconclusive, VDR inh 40µM (no result: Rango complex inh, Rango release inh, PLK1 PBD block, PI5P4K alpha inh)
COc1cc(/C=C2/SC(=S)N(CC(=O)O)C2=O)ccc1OC(=O)c1cccs1	PLK1 PBD block 23.8µM, VDR inh inconclusive
CCOC(=O)C1=C(CSc2nc3c(cc2C#N)CN(C)CC3)OC(N)=C(C#N)C1c1ccccc1 (stereo not drawn)	Rango complex inh inconclusive, Rango release inh inconclusive, PI5P4K alpha inh inconclusive
O=C(Nc1ccc2ncccc2c1)c1ccccc1	PLK1 PBD block 8.4µM, VDR inh inconclusive
Cc1cccc(N2C(=O)N(CC(=O)C(C)(C)C)c3ccccc3S2(=O)=O)c1C	none (no result: Rango complex inh, Rango release inh, PLK1 PBD block, PI5P4K alpha inh)
CCOc1ccc(N2C(=O)CC(N(Cc3ccco3)C(=O)CC)C2=O)cc1 (stereo not drawn)	PLK1 PBD block 27µM
COc1cccc(C2=NN(S(C)(=O)=O)C(c3cn(-c4ccccc4)nc3-c3cccs3)C2)c1 (stereo not drawn)	none (no result: Rango complex inh, Rango release inh, PLK1 PBD block, PI5P4K alpha inh)
COc1ccc2nc(SCC(=O)Nc3c(C)cccc3C)[nH]c2c1	none
O=C(NC(=S)Nc1ccc2ncccc2c1)c1ccccc1	Rango release inh inconclusive
CN(C)C(=O)CSc1cccc2cccnc12	PLK1 PBD block 12µM

Screening data: PubChem BioAssay, National Center for Advancing Translational Sciences (NCATS)
